# Inconclusive results are not listed. Active and inactive are the calls of the source. The calls were made as follows, unless noted: active = hit-call score of the fitted dose curve at least 0.9, where 1 is the maximum; inconclusive = response in the unintended direction; inactive = score below 0.9.
# Experiments:
# [1] = molecular target: Glucocorticoid receptor (Homo sapiens) (UniProt P04150); test: NVS_NR_hGR: NovaScreen (NVS) Nuclear Receptor Binding Assay for human Glucocorticoid Receptor (GR) (AID 2283363)
# In short: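 Single-readout cell-free binding: radioligand plus extracted receptor, 16-hour dosing, filter radiodetection; 25 uM duplicate primary, concentration series secondary.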
# [2] = test system: guinea pig Dopamine Transporter (DAT), gene 100714898; test: NVS_TR_gDAT: NovaScreen (NVS) Transporter Assay for guinea pig Dopamine Transporter (DAT) (AID 2283369);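 also: active compounds lower bound radioligand signal relative to DMSO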
# In short: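 Guinea pig striatal membranes, cell-free radioligand binding with filter-based scintillation counting, read 2 h after dosing. Loss of signal versus DMSO baseline; single-concentration primary (25 uM) then concentration-response up to 50 uM.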
# [3] = test system: rat Norepinephrine Transporter (NET), gene 83511; test: NVS_TR_rNET: NovaScreen (NVS) Transporter Assay for rat Norepinephrine Transporter (NET) (AID 2283373)
# In short: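 Competitive radioligand displacement at the rat NET using forebrain membrane preparations, 1 h incubation, filter-based scintillation readout. Primary testing in duplicate at a single 25 uM concentration; confirmed actives retested across concentrations.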
# [4] = molecular target: human Dopamine Transporter (DAT), SLC6A3 (gene 6531) (UniProt Q01959); test: NVS_TR_hDAT: NovaScreen (NVS) Transporter Assay for human Dopamine Transporter (DAT) (AID 2283374);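 also: activity means loss of bound radioligand signal relative to DMSO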
# human Dopamine Transporter (DAT), SLC6A3 (gene 6531), sequence (Q01959 whole entry, looked up): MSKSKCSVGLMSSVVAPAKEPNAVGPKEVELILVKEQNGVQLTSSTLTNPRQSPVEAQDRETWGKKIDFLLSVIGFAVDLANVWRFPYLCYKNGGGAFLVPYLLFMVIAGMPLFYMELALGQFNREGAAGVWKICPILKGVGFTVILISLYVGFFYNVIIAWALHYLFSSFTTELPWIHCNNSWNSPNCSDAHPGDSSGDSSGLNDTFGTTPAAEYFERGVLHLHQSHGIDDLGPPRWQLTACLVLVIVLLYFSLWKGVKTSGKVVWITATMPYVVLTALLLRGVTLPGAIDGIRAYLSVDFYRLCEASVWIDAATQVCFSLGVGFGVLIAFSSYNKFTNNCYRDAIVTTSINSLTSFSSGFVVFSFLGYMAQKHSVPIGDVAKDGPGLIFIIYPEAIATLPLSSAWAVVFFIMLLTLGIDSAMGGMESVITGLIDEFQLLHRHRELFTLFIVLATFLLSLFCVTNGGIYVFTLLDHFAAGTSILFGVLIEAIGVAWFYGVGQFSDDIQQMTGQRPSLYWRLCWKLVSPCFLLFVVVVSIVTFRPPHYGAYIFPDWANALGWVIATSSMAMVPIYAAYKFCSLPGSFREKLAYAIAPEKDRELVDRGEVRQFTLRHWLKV
# In short: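 Extracted human SLC6A3 protein incubated 1 h with radioligand and test chemical; bound fraction separated on filters and counted. Single 25 uM duplicate screen preceded concentration-response follow-up; positive and negative controls on every plate.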
# [5] = molecular target: human Norepinephrine Transporter (NET), SLC6A2 (gene 6530) (UniProt P23975); test: NVS_TR_hNET: NovaScreen (NVS) Transporter Assay for human Norepinephrine Transporter (NET) (AID 2283377);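 also: cell-free membrane protein extracted from CHO cells expressing human NET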;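 as to AC50: displacement of radioligand from human NET seen as loss of scintillation signal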
# human Norepinephrine Transporter (NET), SLC6A2 (gene 6530), sequence (P23975 whole entry, looked up): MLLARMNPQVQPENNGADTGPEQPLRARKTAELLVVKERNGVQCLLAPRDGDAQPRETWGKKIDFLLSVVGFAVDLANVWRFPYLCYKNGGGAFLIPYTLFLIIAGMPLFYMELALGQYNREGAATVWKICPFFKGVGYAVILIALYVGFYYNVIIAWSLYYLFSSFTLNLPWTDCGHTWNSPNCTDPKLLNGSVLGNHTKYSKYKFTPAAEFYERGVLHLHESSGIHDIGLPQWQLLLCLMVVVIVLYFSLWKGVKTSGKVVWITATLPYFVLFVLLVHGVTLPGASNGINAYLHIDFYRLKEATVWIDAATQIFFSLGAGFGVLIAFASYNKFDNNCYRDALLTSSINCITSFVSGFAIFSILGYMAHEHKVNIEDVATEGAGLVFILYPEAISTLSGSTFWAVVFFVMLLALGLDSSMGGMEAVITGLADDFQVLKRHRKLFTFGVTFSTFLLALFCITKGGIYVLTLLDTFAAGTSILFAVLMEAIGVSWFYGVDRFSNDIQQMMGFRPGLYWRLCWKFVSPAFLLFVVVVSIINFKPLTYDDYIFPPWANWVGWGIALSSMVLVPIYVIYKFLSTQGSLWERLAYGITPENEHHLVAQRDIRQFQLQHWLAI
# In short: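 In this cell-free binding screen, chemicals at 25 uM (duplicate) compete with a radioligand for CHO-derived human NET over 1 hour, with filter-based radiodetection.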
# [6] = molecular target: mouse Estrogen Receptor alpha (Era), Esr1 (gene 13982) (UniProt P19785); test: NVS_NR_mERa: NovaScreen (NVS) Nuclear Receptor Binding Assay for mouse Estrogen Receptor alpha (Era) (AID 2283378);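 also: hit means loss of bound radioligand signal relative to DMSO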
# mouse Estrogen Receptor alpha (Era), Esr1 (gene 13982), sequence (P19785 whole entry, looked up): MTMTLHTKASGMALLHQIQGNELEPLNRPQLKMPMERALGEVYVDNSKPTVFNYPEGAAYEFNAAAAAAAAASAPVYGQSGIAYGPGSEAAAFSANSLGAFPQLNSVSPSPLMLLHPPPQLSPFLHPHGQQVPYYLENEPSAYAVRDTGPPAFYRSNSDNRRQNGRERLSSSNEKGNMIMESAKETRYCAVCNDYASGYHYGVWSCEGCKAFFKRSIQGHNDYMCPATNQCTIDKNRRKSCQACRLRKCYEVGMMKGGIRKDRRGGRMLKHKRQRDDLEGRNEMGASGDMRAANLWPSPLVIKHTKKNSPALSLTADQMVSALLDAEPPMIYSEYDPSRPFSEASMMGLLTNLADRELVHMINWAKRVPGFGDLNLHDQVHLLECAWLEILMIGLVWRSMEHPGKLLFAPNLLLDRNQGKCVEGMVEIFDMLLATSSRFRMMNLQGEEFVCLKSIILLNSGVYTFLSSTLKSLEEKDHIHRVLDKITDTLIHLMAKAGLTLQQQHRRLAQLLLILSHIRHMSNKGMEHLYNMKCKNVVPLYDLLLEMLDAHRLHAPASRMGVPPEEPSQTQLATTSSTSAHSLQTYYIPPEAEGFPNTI
# In short: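 Cell-free radioligand competitive displacement binding, read by filter-based scintillation counting 18 h after dosing. Primary screen run in duplicate at 25 uM, actives retested in concentration series; loss of signal versus DMSO.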
# [7] = molecular target: Estrogen receptor beta (Homo sapiens) (UniProt Q92731); test: OT_ER_ERbERb_1440: Odyssey Thera (OT) 24-hour HEK293T Protein-Complementation Assay for Estrogen Receptor-beta/-beta Homodimer (AID 2283380);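 also: fluorescence gain from ER beta LBD homodimer complementation read by laser scanning cytometry; scored as signal increase over DMSO baseline for both agonists and antagonists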
# Estrogen receptor beta (Homo sapiens), sequence (Q92731 whole entry, looked up, the tested form may be a part): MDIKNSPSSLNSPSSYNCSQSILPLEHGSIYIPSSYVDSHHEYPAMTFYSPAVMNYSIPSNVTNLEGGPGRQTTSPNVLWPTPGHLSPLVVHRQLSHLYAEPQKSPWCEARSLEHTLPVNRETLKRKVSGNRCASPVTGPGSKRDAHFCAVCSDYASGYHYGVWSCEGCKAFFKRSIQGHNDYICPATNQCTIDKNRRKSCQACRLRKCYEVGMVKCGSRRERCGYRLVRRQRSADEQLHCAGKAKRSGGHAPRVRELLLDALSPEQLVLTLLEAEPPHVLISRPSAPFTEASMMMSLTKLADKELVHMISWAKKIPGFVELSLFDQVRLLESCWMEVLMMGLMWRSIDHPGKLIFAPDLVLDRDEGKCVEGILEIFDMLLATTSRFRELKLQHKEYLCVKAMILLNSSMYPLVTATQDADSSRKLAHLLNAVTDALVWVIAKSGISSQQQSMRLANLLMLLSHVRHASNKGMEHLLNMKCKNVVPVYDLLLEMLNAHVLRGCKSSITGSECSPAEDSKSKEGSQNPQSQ
# In short: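 HEK293T cells stably expressing human ER-beta LBD (aa 310-547) PCA homodimer pair, dosed 24 h; formaldehyde-fixed, Draq5-stained. Readout: increase in nuclear (agonist) or nuclear plus cytoplasmic (antagonist) fluorescence intensity versus DMSO, gain-of-signal fitting.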
# [8] = molecular target: Estrogen receptor (Homo sapiens) (UniProt P03372); test: OT_ERa_GFPERaERE_0480: Odyssey Thera (OT) 8-hour HeLa Transcription Induction Assay for Estrogen Receptor (AID 2283381; active = hit-call score of the fitted dose curve at least 0.9, where 1 is the maximum; inactive = score below 0.9)
# Estrogen receptor (Homo sapiens), sequence (P03372 whole entry, looked up): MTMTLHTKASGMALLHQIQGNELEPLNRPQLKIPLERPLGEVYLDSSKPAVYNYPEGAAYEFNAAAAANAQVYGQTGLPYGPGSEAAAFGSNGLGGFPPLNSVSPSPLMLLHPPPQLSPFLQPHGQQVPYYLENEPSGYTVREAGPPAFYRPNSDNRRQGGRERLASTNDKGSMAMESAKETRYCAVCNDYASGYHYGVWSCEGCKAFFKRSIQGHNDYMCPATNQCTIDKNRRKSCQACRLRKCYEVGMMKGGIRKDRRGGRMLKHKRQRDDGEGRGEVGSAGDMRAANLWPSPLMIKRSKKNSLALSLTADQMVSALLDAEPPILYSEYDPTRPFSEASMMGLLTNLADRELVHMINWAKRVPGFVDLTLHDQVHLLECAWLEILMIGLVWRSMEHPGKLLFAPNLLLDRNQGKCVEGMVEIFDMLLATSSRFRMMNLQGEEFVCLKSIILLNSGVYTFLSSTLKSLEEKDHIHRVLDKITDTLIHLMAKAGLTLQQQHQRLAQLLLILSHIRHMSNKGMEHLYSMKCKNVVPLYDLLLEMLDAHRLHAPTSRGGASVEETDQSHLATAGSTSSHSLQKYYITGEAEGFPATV
# In short: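 Fluorescence microscopy with high-content image analysis measures ERE-driven GFP induction in HeLa cells at 8 h post-dose. Increases fitted against DMSO baseline.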
# PGR (gene 5241) = PGR (gene 5241) (UniProt P06401); test: NVS_NR_hPR: NovaScreen (NVS) Nuclear Receptor Binding Assay for human Progestron Receptor (PR) (AID 2283360);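 also: active means loss of bound radioligand signal versus DMSO baseline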
# In short: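 T47D-derived receptor preparation, cell-free, with tritiated or iodinated radioligand displacement measured by scintillation 18 h post-dosing. Single 25 uM duplicate screen, then concentration series; signal loss relative to DMSO.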
# [9] = molecular target: guinea pig Sigma Receptor, Non-selective Binding, SIGMAR1 (gene 100135589) (UniProt Q60492); test: NVS_OR_gSIGMA_NonSelective: NovaScreen (NVS) Nuclear Receptor Binding Assay for guinea pig Sigma Receptor, Non-selective Binding (AID 2283367)
# In short: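 Test chemicals were screened in duplicate at 25 uM, then in concentration series if active, against radioligand binding to guinea pig brain membranes; filtration and scintillation counting at 1 h measured remaining bound ligand.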
# [10] = molecular target: Agonist Androgen Response Element (ARE), AR (gene 367) (UniProt P10275); test: OT_AR_ARELUC_AG_1440: Odyssey Thera (OT) 24-hour CHO-K1 Luciferase Assay for Agonist Androgen Response Element (ARE) (AID 2283379)
# Agonist Androgen Response Element (ARE), AR (gene 367), sequence (P10275 whole entry, looked up): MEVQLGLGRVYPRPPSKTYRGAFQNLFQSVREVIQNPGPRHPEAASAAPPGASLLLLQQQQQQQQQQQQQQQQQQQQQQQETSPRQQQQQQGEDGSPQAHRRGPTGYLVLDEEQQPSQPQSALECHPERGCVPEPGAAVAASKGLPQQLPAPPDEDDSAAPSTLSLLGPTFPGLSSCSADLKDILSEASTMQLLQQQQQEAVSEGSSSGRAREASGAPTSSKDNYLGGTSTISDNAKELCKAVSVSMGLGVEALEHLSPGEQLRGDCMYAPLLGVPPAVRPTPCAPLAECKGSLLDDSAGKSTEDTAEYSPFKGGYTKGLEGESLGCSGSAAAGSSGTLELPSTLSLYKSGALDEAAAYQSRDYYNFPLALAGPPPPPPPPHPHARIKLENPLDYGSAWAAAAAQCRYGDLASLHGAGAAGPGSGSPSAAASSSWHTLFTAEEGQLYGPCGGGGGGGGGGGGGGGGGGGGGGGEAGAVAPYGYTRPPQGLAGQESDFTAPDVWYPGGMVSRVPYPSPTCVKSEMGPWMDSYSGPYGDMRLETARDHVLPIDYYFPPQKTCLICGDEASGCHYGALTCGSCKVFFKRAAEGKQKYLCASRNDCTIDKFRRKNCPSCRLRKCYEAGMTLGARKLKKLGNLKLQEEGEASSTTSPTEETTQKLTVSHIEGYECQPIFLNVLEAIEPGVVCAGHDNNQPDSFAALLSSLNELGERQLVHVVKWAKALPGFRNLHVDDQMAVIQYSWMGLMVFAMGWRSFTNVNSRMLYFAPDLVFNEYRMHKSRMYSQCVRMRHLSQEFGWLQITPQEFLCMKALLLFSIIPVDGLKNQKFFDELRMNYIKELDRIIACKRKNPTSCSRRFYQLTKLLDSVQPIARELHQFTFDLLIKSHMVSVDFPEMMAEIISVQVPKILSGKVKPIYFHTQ
# In short: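 Luminescence increase above DMSO, read after a 24 h compound treatment of CHO-K1 cells expressing an androgen response element luciferase reporter, gives the single primary endpoint; concentration-response fitting used the positive direction.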
# [11] = molecular target: human Peroxisome Proliferator-activated Receptor alpha (PPARa), PPARA (gene 5465) (UniProt Q07869); test: NVS_NR_hPPARa: NovaScreen (NVS) Nuclear Receptor Binding Assay for human Peroxisome Proliferator-activated Receptor alpha (PPARa) (AID 2283359);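 also: activity means loss of TR-FRET signal versus DMSO baseline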
# In short: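 One-hour incubation, cell-free extracted protein, TR-FRET binding readout; signal loss vs DMSO scored. Screen: 25 uM duplicates, confirmatory dose series for actives.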
# [12] = molecular target: Peroxisome proliferator-activated receptor gamma (Homo sapiens) (UniProt P37231); test: NVS_NR_hPPARg: NovaScreen (NVS) Nuclear Receptor Binding Assay for human Peroxisome Proliferator-activated Receptor gamma (PPARg) (AID 2283370)
# Peroxisome proliferator-activated receptor gamma (Homo sapiens), sequence (P37231 whole entry, looked up): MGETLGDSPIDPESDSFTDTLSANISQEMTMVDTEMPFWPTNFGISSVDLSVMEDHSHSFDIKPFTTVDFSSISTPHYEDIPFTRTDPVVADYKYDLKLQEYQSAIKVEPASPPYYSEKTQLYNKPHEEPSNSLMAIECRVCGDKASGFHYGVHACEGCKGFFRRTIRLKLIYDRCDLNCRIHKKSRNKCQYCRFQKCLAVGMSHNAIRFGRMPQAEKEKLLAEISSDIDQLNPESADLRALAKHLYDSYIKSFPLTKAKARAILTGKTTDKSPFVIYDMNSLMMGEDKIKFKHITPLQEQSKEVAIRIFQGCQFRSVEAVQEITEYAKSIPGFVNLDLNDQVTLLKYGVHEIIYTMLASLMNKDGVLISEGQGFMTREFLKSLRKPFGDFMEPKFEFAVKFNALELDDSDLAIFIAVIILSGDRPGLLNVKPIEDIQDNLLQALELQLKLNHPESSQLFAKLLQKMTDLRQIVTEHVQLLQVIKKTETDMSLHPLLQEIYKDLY
# In short: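 Cell-free fluorescence polarization binding to human PPARg protein, read 2 h after dosing. Primary screen in duplicate at 25 uM, actives followed in concentration series; loss of signal relative to DMSO scored.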
# [13] = molecular target: Retinoic acid receptor alpha (Homo sapiens) (UniProt P10276); test: NVS_NR_hRARa_Agonist: NovaScreen (NVS) Nuclear Receptor Binding Assay for human Retinoic Acid Alpha Receptor Agonism (RAR) (AID 2283361)
# In short: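 Compounds screened at 25 uM, duplicate, then in concentration series if active. Detection: TR-FRET gain of signal versus DMSO after 2 h with cell-free extracted RARα.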
# [14] = molecular target: Norway rat Vesicular Monoamine Transporter (VMAT2), neurotransmitter transporter, Slc18a2 (gene 25549) (UniProt Q01827); test: NVS_TR_rVMAT2: NovaScreen (NVS) Transporter Assay for Norway rat Vesicular Monoamine Transporter (VMAT2), neurotransmitter transporter (AID 2283376);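 also: actives lower the bound radioligand signal below the DMSO level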
# Norway rat Vesicular Monoamine Transporter (VMAT2), neurotransmitter transporter, Slc18a2 (gene 25549), sequence (Q01827 whole entry, looked up): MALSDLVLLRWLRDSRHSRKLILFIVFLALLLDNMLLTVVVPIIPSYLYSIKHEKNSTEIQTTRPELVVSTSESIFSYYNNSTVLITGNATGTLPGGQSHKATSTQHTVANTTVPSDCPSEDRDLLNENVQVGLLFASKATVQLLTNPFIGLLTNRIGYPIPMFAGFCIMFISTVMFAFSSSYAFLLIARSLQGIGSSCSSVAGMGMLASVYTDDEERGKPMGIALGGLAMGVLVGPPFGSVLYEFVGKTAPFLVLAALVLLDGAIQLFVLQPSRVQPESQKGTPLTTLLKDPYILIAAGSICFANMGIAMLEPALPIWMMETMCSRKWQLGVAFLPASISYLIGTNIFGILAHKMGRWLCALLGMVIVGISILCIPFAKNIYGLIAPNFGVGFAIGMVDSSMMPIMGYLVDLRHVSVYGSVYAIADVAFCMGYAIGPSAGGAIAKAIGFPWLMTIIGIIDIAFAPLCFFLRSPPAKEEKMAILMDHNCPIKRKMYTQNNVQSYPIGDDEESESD
# In short: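 Binding endpoint from rat forebrain tissue, cell-free; 1 h incubation; filtered radioligand counted; 25 uM duplicate primary then dose series; DMSO negative control.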
structure (smiles),measurement,setting,value
CCC(C)(C)c1ccc(O)cc1,outcome,[1],inactive
same,AC50,[2],17.3 µM (active)
same,outcome,[3],inactive
same,AC50,[4],10 µM (active)
same,AC50,[5],16.1 µM (active)
same,AC50,[6],25 µM (active)
same,AC50,[7],4.88 µM (active)
same,AC50,[8],1.32 µM (active)
CC(Cl)CN(C)C (centres undefined),outcome,PGR (gene 5241),inactive
CCN(CC)c1ccccc1,outcome,[9],inactive
same,outcome,[10],inactive
same,outcome,[7],inactive
same,outcome,[8],inactive
CCOP(=S)(OCC)SCSCC,outcome,[11],inactive
same,outcome,[12],inactive
same,outcome,[7],inactive
same,outcome,[8],inactive
CCOP(=S)(NC(C)C)Oc1ccccc1C(=O)OC(C)C (centres undefined),outcome,[1],inactive
CCCCc1ccc(O)cc1,outcome,[13],inactive
same,outcome,[6],inactive
same,AC50,[7],19.6 µM (active)
same,outcome,[8],inactive
O=[N+]([O-])c1ccc(Cl)c(Cl)c1,AC50,[12],9.12 µM (active)
same,outcome,[4],inactive
same,outcome,[5],inactive
same,outcome,[8],inactive
O=S(=O)(c1ccc(O)cc1)c1ccc(O)cc1,outcome,[12],inactive
same,outcome,[6],inactive
same,AC50,[7],39.5 µM (active)
same,AC50,[8],12.6 µM (active)
Cc1cccc(N)c1,outcome,[13],inactive
same,outcome,[8],inactive
O=P(OCC(Br)CBr)(OCC(Br)CBr)OCC(Br)CBr (centres undefined),outcome,[11],inactive
same,outcome,[14],inactive
same,outcome,[10],inactive
same,outcome,[7],inactive
same,outcome,[8],inactive
Nc1ccc2ccccc2c1,outcome,[12],inactive
same,AC50,[3],14.9 µM (active)
same,AC50,[4],12.9 µM (active)
same,AC50,[5],5.64 µM (active)
same,outcome,[7],inactive
same,outcome,[8],inactive
CC(C)(C)c1ccc(O)cc1,outcome,[2],inactive
same,outcome,[3],inactive
O=c1ssc(Cl)c1Cl,outcome,[12],inactive
same,AC50,[4],14.5 µM (active)
same,AC50,[5],18.3 µM (active)
same,outcome,[8],inactive
CCOP(=S)(Oc1ccc([N+](=O)[O-])cc1)c1ccccc1 (centres undefined),outcome,PGR (gene 5241),inactive
same,outcome,[6],inactive
same,outcome,[7],inactive
same,AC50,[8],12.7 µM (active)
O=C(O)C(Cl)Cl,outcome,[11],inactive
same,outcome,[9],inactive
same,outcome,[14],inactive
same,outcome,[8],inactive
CC1(C)CN=C(NN=C(/C=C/c2ccc(C(F)(F)F)cc2)/C=C/c2ccc(C(F)(F)F)cc2)NC1,outcome,[11],inactive
same,outcome,[12],inactive
same,AC50,[14],109 nM (active)
same,AC50,[5],1.6 µM (active)
same,outcome,[10],inactive
same,outcome,[7],inactive
same,outcome,[8],inactive
